Laboratory results from the supplement of paper PMC13380429.

Tested on: Vero E6 infected with SARS-CoV-2
Experiment: inhibition of SARS-CoV-2 cytopathic effect; higher = more antiviral protection, active = above 15
Settings: 48 h

Measured: inhibition of SARS-CoV-2 cytopathic effect

NS(=O)(=O)C#Cc1ccccc1 [pifithrin-mu]
inactive: 1 nM 2.15% | 8.33 nM 5.91% | 100 nM 2.87% | 833.33 nM 4.85%
active: 10000 nM 22.5%

CCN(CC)CCOc1ccc2c(c1)C(=O)c1cc(OCCN(CC)CC)ccc1-2 [tilorone]
active: 10000 nM 24.9%
inactive: 1 nM -0.99% | 8.33 nM 0.89% | 100 nM 1.34% | 833.33 nM 0.62%

C=CC(C)(C)c1cc(/C=C/C(=O)c2ccc(O)cc2)c(OC)cc1O [licochalcone-A]
inactive: 1 nM -0.14% | 8.33 nM 0.43% | 100 nM -0.55% | 833.33 nM -9.62% | 10000 nM 8.6%

O=C(C1CC1)N1CC[C@@H](Cc2n[nH]c(=O)n2-c2ccc(-c3ccc4occc4c3)cc2)C1
inactive: 1 nM -1.12% | 8.33 nM -1.14% | 100 nM -1.43% | 833.33 nM -0.64% | 10000 nM -4.48%

Cc1cc(Nc2ncnc3ccc(NC4=NC(C)(C)CO4)cc23)ccc1Oc1ccn2ncnc2c1 [tucatinib]
inactive: 1 nM -2.37% | 8.33 nM 0.54% | 100 nM -5.16% | 833.33 nM -3.64% | 10000 nM -12.7%

CC[C@@H](C)N(C)C(=O)c1cc2ccccc2c(-c2ccccc2Cl)n1
inactive: 1 nM -0.84% | 8.33 nM 0.72% | 100 nM -0.6% | 833.33 nM 2.81% | 10000 nM 2.78%

C=C(c1ccccc1OCc1cccc(Cl)c1)n1ccnc1 [croconazole]
inactive: 1 nM -1.55% | 8.33 nM -2.51% | 100 nM 0.21% | 833.33 nM 2.28% | 10000 nM -1.36%

COc1cccc2c1c(O)c(C(=O)N(C)c1ccc(C(F)(F)F)cc1)c(=O)n2C [tasquinimod]
inactive: 1 nM 1.2% | 8.33 nM 3.29% | 100 nM 1.4% | 833.33 nM 1.35% | 10000 nM 1.05%

COc1ccc(-c2cc(=S)ss2)cc1 [anethole-trithione]
inactive: 1 nM 1.7% | 8.33 nM -0.29% | 100 nM 1.29% | 833.33 nM -1.2% | 10000 nM 2.76%

CNCc1ccc(-c2cc(-c3nc(-c4ccc(S(=O)(=O)C(C)C)cc4)cnc3N)on2)cc1
inactive: 1 nM 0.45% | 8.33 nM 3.25% | 100 nM 1.09%
active: 833.33 nM 24.5% | 10000 nM 25.2%

COc1cc(Br)c(Nc2nc(-c3c(C)nc4ncccn34)cs2)c(Br)c1
inactive: 1 nM -0.04% | 8.33 nM 0.45% | 100 nM 1.74% | 833.33 nM -3.16% | 10000 nM 10.6%

CCOc1ccc(Cc2cc([C@@H]3O[C@H](SC)[C@@H](O)[C@H](O)[C@H]3O)ccc2Cl)cc1 [sotagliflozin]
inactive: 1 nM -0.94% | 8.33 nM -2.52% | 100 nM -1.14% | 833.33 nM -3.56% | 10000 nM -3.65%

O.O=[Si]=O.O=[Si]=O.O=[Si]=O.O=[Si]=O.[O]=[Mg].[O]=[Mg].[O]=[Mg]
inactive: 1 nM -4.07% | 8.33 nM 0.07% | 100 nM -1.66% | 833.33 nM 5.91% | 10000 nM 8.79%

COc1ccc(-c2cc3c(C)nc(N)nc3n([C@H]3CC[C@H](OCCO)CC3)c2=O)cn1
inactive: 1 nM -0.21% | 8.33 nM 2.83% | 100 nM 0.43% | 833.33 nM -10.1% | 10000 nM -10.3%

COC(=O)C[C@](O)(CCCC(C)(C)O)C(=O)O[C@@H]1C(OC)=C[C@]23CCCN2CCc2cc4c(cc2[C@H]13)OCO4 [homoharringtonine]
inactive: 1 nM 1.04% | 8.33 nM 2.85% | 833.33 nM 4.43% | 10000 nM -23.7%
active: 100 nM 26.2%

CCN(CCCCOC(=O)c1ccc(OC)c(OC)c1)C(C)Cc1ccc(OC)cc1 (stereo not given) [mebeverine]
inactive: 1 nM 1.37% | 8.33 nM -1.75% | 100 nM -0.83% | 833.33 nM -1.35% | 10000 nM -3.11%

NC1CCN(c2cccc(Cl)n2)CC1
inactive: 1 nM 0.72% | 8.33 nM -1.55% | 100 nM -4.6% | 833.33 nM -0.29% | 10000 nM -3.39%

CC(C)COC(=O)c1ccc(N)cc1 [isobutamben]
inactive: 1 nM -0.32% | 8.33 nM -0.5% | 100 nM -1.06% | 833.33 nM -2.97% | 10000 nM 1.5%

COc1ccccc1N1CCN(CCCCN2C(=O)c3ccccc3C2=O)CC1
inactive: 1 nM -0.49% | 8.33 nM -1.04% | 100 nM 2.68% | 833.33 nM 1.7% | 10000 nM 4.74%

CCc1nc2ccc(Cl)cn2c1C(=O)NCc1ccc(N2CCC(c3ccc(OC(F)(F)F)cc3)CC2)cc1
inactive: 1 nM 0.5% | 8.33 nM 1.98% | 100 nM -0.55% | 833.33 nM 0.62% | 10000 nM -1.65%

C[C@@H]1CC(=O)c2c(ccc3c2C(=O)c2cccc(O)c2C3=O)C1 [ochromycinone]
inactive: 1 nM -3.4% | 8.33 nM -1.61% | 100 nM -3.55% | 833.33 nM -1.87% | 10000 nM -3.84%

CC(C)C(=O)Nc1ccc([N+](=O)[O-])c(C(F)(F)F)c1 [flutamide]
inactive: 1 nM -1.61% | 8.33 nM -1.6% | 100 nM -3.44% | 833.33 nM -2.92% | 10000 nM -5.12%

C/C(=N\NC(=S)N1CCC1)c1ccccn1
inactive: 1 nM 0.2% | 8.33 nM 0.91% | 100 nM 2.65% | 833.33 nM -1.1%
active: 10000 nM 20.1%

CON(C)C(=O)[C@H](O)[C@H](Cc1ccccc1)NC(=O)c1cc2cc(Cl)ccc2[nH]1
inactive: 1 nM -0.47% | 8.33 nM 0.53% | 100 nM 1.7% | 833.33 nM 1.24% | 10000 nM 4.39%

CC(=O)CC/C=C(\C)CC/C=C(\C)CC/C=C(\C)CCC=C(C)C [teprenone]
inactive: 1 nM -0.07% | 8.33 nM 1.34% | 100 nM -1.34% | 833.33 nM 1.98% | 10000 nM 0.16%

c1coc(CNc2ncnc3[nH]cnc23)c1 [kinetin]
inactive: 1 nM -0.75% | 8.33 nM 1.25% | 100 nM 1.35% | 833.33 nM 3.24% | 10000 nM 2.8%

C[n+]1c2cc(N)ccc2cc2ccc(N)cc21.Nc1ccc2cc3ccc(N)cc3nc2c1 [acriflavine]
inactive: 1 nM 2.32% | 8.33 nM 1.62% | 100 nM 1.04% | 833.33 nM -1.18% | 10000 nM -12.9%

COc1ccc(C(=O)c2c(C)n(CCN3CCOCC3)c3ccccc23)cc1 [pravadoline]
inactive: 1 nM 3.43% | 8.33 nM 2.8% | 100 nM -0.1% | 833.33 nM -1.26% | 10000 nM -0.15%

COC(=O)C(Cc1ccc(OCCn2c(=O)sc3cc(C(=O)c4ccccc4)ccc32)cc1)C(=O)OC
inactive: 1 nM -0.38% | 8.33 nM 2.25% | 100 nM -1.78% | 833.33 nM -1.22% | 10000 nM 0.02%

Cc1nc(Nc2ncc(C(=O)Nc3c(C)cccc3Cl)s2)cc(N2CCN(CCO)CC2)n1 [dasatinib]
inactive: 1 nM 1.14% | 8.33 nM -1.86% | 100 nM -4.77% | 833.33 nM -12.6% | 10000 nM -11.6%

N#Cc1c(Oc2ccc(F)c(NC(=O)Cc3cccc(C(F)(F)F)c3)c2)ccc2nc(NC(=O)C3CC3)sc12
inactive: 1 nM 0.58% | 8.33 nM 2.74% | 100 nM 2.56% | 833.33 nM 0.34% | 10000 nM -7.91%

CC(C)(C)NCC(O)c1ccccc1Cl (stereo not given) [tulobuterol]
inactive: 1 nM 2.01% | 8.33 nM 1.33% | 100 nM -0.63% | 833.33 nM -10.6% | 10000 nM 2%

COc1cc(N2CCC(N)CC2)ccc1Nc1ncc(Cl)c(-c2c[nH]c3ccccc23)n1
inactive: 1 nM -1% | 8.33 nM 0.49% | 100 nM -1.87% | 833.33 nM -3.58% | 10000 nM -8.45%

O/N=C/c1cc[n+](COC[n+]2ccc(/C=N/O)cc2)cc1 [obidoxime]
inactive: 1 nM 1.54% | 8.33 nM -0.64% | 100 nM -1.56% | 833.33 nM -1.59% | 10000 nM -2.39%

CC(=O)OCC(=O)[C@@]1(O)CC[C@H]2[C@@H]3CCC4=CC(=O)CC[C@]4(C)[C@H]3[C@@H](O)C[C@@]21C [hydrocortisone-acetate]
inactive: 1 nM -3.27% | 8.33 nM -0.84% | 100 nM 0.23% | 833.33 nM -1.92% | 10000 nM -0.4%

CCCCC1CCC(c2nc(-c3ccncc3)no2)CC1 (stereo not given)
inactive: 1 nM 1.12% | 8.33 nM 0.82% | 100 nM -0.05% | 833.33 nM 0.32% | 10000 nM 2.33%

C=C[C@]1(C)C[C@@H](OC(=O)CSC(C)(C)CNC(=O)[C@H](N)C(C)C)[C@]2(C)[C@H](C)CC[C@]3(CCC(=O)[C@H]32)[C@@H](C)[C@@H]1O [valnemulin]
inactive: 1 nM -0.47% | 8.33 nM -0.46% | 100 nM -2.63% | 833.33 nM -4.5% | 10000 nM -4.72%

CCCc1ncc(C[n+]2ccccc2C)c(N)n1 [amprolium]
inactive: 1 nM 7.17% | 8.33 nM 1.36% | 100 nM 4.43% | 833.33 nM -0.09% | 10000 nM 0.03%

O=c1[nH]c(=O)n([C@H]2CCCO2)cc1F (racemic) [ftorafur]
inactive: 1 nM 0.19% | 8.33 nM -1.89% | 100 nM 6.11% | 833.33 nM -0.34% | 10000 nM -2.89%

Cc1ccc(C(=O)C(C)CN2CCCCC2)cc1 (stereo not given) [tolperisone]
inactive: 1 nM -0.13% | 8.33 nM -1.26% | 100 nM -0.59% | 833.33 nM -1.06% | 10000 nM 0.32%
